Results filed as inconclusive are left out. Activity calls are given as the source filed them. Calls follow the shape of the dose curve; as a rule, active = well fitted inhibition curve with a large enough effect; inconclusive = small, poorly fitted or top-dose-only effect; inactive = flat fitted curve, though single readings scatter.
% is scaled to controls: 0 for no effect and ±100 for the full control effect.

The nature of the first assay: Drug repurposing screens with cells derived from glioblastoma tumor samples (AID 1345199). Also: nearly all actives have a fitted effect of over 40% in size. Conditions: GBM patient neurospheres viability, ATP luminescence, 48 h; at 20 µM (top of the series); tumour line C. In short, it runs like this: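 Primary testing used CD133+ neurospheres from four GBM patients, seven concentrations, 48 h exposure and ATP-based viability; confirmation added three slower-growing patient lines.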
Regarding `CCNC1(c2cccs2)CCCCC1=O` (stereo unspecified), the activity, negative = cell killing was -10.7% (inactive).

On to `C[C@]12CCC(=O)C=C1C=C[C@@H]1[C@@H]2CC[C@@]2(C)[C@H]1CC[C@@]2(O)CCC(=O)O`, for which the activity, negative = cell killing is 15.7% (inactive).

For `Clc1ccc(C(Cn2ccnc2)OCc2csc3c(Cl)cccc23)c(Cl)c1` (stereo unspecified), the activity, negative = cell killing is 2.67% (inactive). Still for that read-out and setting: in the case of `O=C1OC2(c3cc(Br)c(O)cc3Oc3c2cc(Br)c(O)[c]3[Hg])c2ccccc21` (stereo unspecified) it was -9.78% (inactive).

Still in this assay, the particulars now being: GBM patient neurospheres viability, ATP luminescence, 48 h; at 21.2 µM (top of the series); tumour line B.
On to `CCNC1(c2cccs2)CCCCC1=O` (stereo unspecified), for which the activity, negative = cell killing was 2.65% (inactive). On the same count and under the same terms, then `C[C@]12CCC(=O)C=C1C=C[C@@H]1[C@@H]2CC[C@@]2(C)[C@H]1CC[C@@]2(O)CCC(=O)O`, with -2.69% (inactive); and `Clc1ccc(C(Cn2ccnc2)OCc2csc3c(Cl)cccc23)c(Cl)c1` (stereo unspecified), with -18.1% (inactive). Regarding `CN1[C@@H]2CC[C@H]1CC(OC1c3ccccc3CCc3ccccc31)C2` (stereo partly specified), the activity, negative = cell killing was -28.8% (inactive).

Still in this assay, the particulars now being: GBM patient neurospheres viability, ATP luminescence, 48 h; at 45.9 µM (top of the series); tumour line B.
Turning to `C[N+]1(C)[C@@H]2CC[C@H]1CC(OC(=O)c1c[nH]c3ccccc13)C2` (stereo partly specified), the activity, negative = cell killing was -23.1% (inactive). Still for that read-out and setting: in the case of `CC(=O)O[C@H]1CC[C@H]2[C@@H]3CCC4=CC(=O)CCC4=C3C=C[C@]12C` it was -12.7% (inactive); in that of `O=P(O)(O)C(Cl)(Cl)P(=O)(O)O`, 1.35% (inactive).

In the case of `C=CCN=C=S`, the activity, negative = cell killing was -6.51% (inactive). On the same count and under the same terms, in the case of `CC[N+](C)(CC)CCOC(=O)C(O)(c1ccccc1)c1ccccc1` it was -10.1% (inactive).

`C[N+]1(C)CCCCC1COC(=O)C(O)(c1ccccc1)c1ccccc1` (stereo unspecified): the activity, negative = cell killing was -0.912% (inactive). Same read-out and setting: in the case of `COCC(C)N(C(=O)CCl)c1c(C)csc1C` (stereo unspecified) it was -13.4% (inactive). Consider `O=c1[nH]cc(N(CCCl)CCCl)c(=O)[nH]1`, for which the activity, negative = cell killing is -11% (inactive).

For `CC(Cc1ccccc1)NC=O` (stereo unspecified), the activity, negative = cell killing was -10.4% (inactive).

In the case of `c1csc(C2(N3CCCCC3)CCCCC2)c1`, the activity, negative = cell killing is -10.4% (inactive). `ClC1=C(Cl)[C@]2(Cl)[C@@H]3[C@H]4C[C@H]([C@@H]5O[C@H]45)[C@@H]3[C@@]1(Cl)C2(Cl)Cl`: the activity, negative = cell killing is -22% (inactive). `O=C(O)C(Cl)(Cl)Cl`: the activity, negative = cell killing was -5.78% (inactive).

Turning to `O=C(CCl)c1ccc(Oc2ccc(C(=O)CCl)cc2)cc1`, the activity, negative = cell killing was -24.4% (inactive). Still for that read-out and setting: in the case of `O=C1CN(O)C(c2ccccc2)=c2cc(Cl)ccc2=N1` it was -13.2% (inactive); in that of `CCCCCCCCOC(=O)c1ccccc1C(=O)OCCCCCCCC`, -18% (inactive).

Take `S=C=S`: the activity, negative = cell killing was -6.17% (inactive). Consider `C=CCN(C1=NCCN1)c1c(Cl)cccc1Cl`, for which the activity, negative = cell killing was -5.59% (inactive).

With `OC[C@@H](O)[C@H]1O[C@@H]2O[C@H](C(Cl)(Cl)Cl)O[C@@H]2[C@H]1O`, the activity, negative = cell killing is -1.98% (inactive). In the case of `C=CCC1(C(C)CCC)C(=O)N=C(S)NC1=O` (stereo unspecified), the activity, negative = cell killing was -7.88% (inactive). Still for that read-out and setting: then `O=C1CCO1`, with -1.82% (inactive); and `CCC/C=C/C=C/C(=O)O[C@H]1/C(=C/C(=O)OC)C[C@H]2C[C@H]([C@@H](C)O)OC(=O)C[C@H](O)C[C@@H]3C[C@H](OC(C)=O)C(C)(C)[C@](O)(C[C@@H]4C/C(=C/C(=O)OC)C[C@H](/C=C/C(C)(C)[C@]1(O)O2)O4)O3`, with -7.48% (inactive); and `CCCCNCC(O)c1ccc(O)cc1` (stereo unspecified), with -14.1% (inactive). On the same count and under the same terms, in the case of `CCC1(c2ccccc2)C(=O)NC(=O)N(C(=O)c2ccccc2)C1=O` (stereo unspecified) it was -17.6% (inactive); in that of `O=C(NC(=O)c1c(F)cccc1F)Nc1ccc(Cl)c(Oc2ncc(C(F)(F)F)cc2Cl)c1`, -0.522% (inactive). The same measure, in the same setting: in the case of `OC(c1ccccc1)(c1ccccc1)C1CN2CCC1CC2` (stereo unspecified) it was -13.1% (inactive); in that of `O=[N+]([O-])c1ccc(F)c([N+](=O)[O-])c1`, -29.6% (inactive); in that of `N#CN`, -13.5% (inactive).

With `C#CC(C)(O)CC` (stereo unspecified), the activity, negative = cell killing is -22.2% (inactive).

The record behind these values is PubChem BioAssay (NCATS).
